hgDAF-12 ag: H. glycines DAF-12 receptor agonists, primary screen, cell-based, luminescence, HEK293, GAL4 fusion, UAS-luciferase | Nuclear hormone receptor DAF-12 (Heterodera glycines), GAL4 fusion | HEK293 GAL4-hgDAF12 UAS-luciferase reporter, agonist luminescence; normalized to butyrate control | activation, % at 6.8 µM | hit rate 1.8% among 370,000 | AID 687014, 2013;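 active = activation above a cutoff set at the mean of all screened compounds plus 3 SD, cut at about 10% in these data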
SMARCA2 activ: SMARCA2 (BRM) function activators, primary screen, cell-based, luminescence, high throughput. MG213 cells, MMTV-luciferase reporter, dexamethasone, overnight. activation, % at 9.1 µM. hit rate 1% among 370,000. AID 652017, 2013; in the data active = activation above about 7.8%
ssDAF-12 act: S. stercoralis DAF-12 nuclear receptor activators, primary screen, cell-based, luminescence, HEK293, GRIP1 co-expression, lit1-tk-luc; activation, % at 6.8 µM; HEK293 ssDAF-12/GRIP1 lit1-tk-luc reporter; % of 3 µM dafachronic acid response; hit rate 1% among 370,000; Nuclear hormone receptor DAF-12 (Strongyloides stercoralis);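 active = activation above the mean over all tested compounds plus 3 SD, cut at about 0.9% in these data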
DAX1 inh-1: DAX1 (NR0B1) inhibitors, primary screen, cell-based, HEK293, Gal4-DAX1, luciferase luminescence | Nuclear receptor subfamily 0 group B member 1 (Homo sapiens), P51843 | HEK293 Gal4-DAX1 luciferase reporter | inhibition, % at 6.75 µM | hit rate 0.99% among 340,000;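 active = inhibition above the mean over all tested compounds plus 3 SD, cut at about 4.2% in these data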;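 also: inhibition shows as a rise in luminescence from relieved DAX1 repression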
hcDAF12 agonist: H. contortus DAF-12 nuclear receptor activators, primary screen, cell-based, luminescence, HEK293, lit1-tk-luc reporter. HEK293 hcDAF-12 lit1-tk-luc reporter; 0% DMSO, 100% Δ7-dafachronic acid. hit rate 1.4% among 370,000. activation, % at 6.8 µM;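 active = activation above the mean of all tested compounds plus 3 SD, cut at about 5.5% in these data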
DAX1 inh-2: DAX1 (NR0B1) inhibitors on StAR promoter, primary screen, cell-based, luminescence, SF-1 (NR5A1), full-length DAX-1; inhibition, % at 6.8 µM; HEK293T StAR-luciferase reporter, SF-1/DAX-1 repression relief; hit rate 1.1% among 370,000;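 active = inhibition above the mean over all tested compounds plus 3 SD, cut at about 3.6% in these data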;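 also: higher inhibition means more luminescence from relief of DAX-1 repression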
hgDAF12 ag: H. glycines DAF-12 receptor agonists, confirmation, cell-based, luminescence, HEK293, GAL4-LBD fusion; shares compounds with hgDAF-12 ag; HEK293 GAL4-hgDAF12 luciferase reporter, agonist mode; percent of butyrate response; activation, % at 6.8 µM; hit rate 80% among 3,300; AID 743050, 2013;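 active = mean activation over triplicate wells above the hit cutoff derived from the earlier primary screen, cut at about 11% in these data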
LXR ag 2: LXR agonists, Gal4 luciferase reporter, confirmation, counter-screen for hgDAF-12 agonist project, cell-based, luminescence, HEK293, H. glycines campaign. shares compounds with hgDAF-12 ag. 24 h. activation, % at 6.8 µM. 3,300 tested, under 10 active;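 active = mean activation of the triplicate above a set limit carried over from the primary screen, none filed active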
Target sequence (P55055 whole entry, looked up, the tested form may be a part): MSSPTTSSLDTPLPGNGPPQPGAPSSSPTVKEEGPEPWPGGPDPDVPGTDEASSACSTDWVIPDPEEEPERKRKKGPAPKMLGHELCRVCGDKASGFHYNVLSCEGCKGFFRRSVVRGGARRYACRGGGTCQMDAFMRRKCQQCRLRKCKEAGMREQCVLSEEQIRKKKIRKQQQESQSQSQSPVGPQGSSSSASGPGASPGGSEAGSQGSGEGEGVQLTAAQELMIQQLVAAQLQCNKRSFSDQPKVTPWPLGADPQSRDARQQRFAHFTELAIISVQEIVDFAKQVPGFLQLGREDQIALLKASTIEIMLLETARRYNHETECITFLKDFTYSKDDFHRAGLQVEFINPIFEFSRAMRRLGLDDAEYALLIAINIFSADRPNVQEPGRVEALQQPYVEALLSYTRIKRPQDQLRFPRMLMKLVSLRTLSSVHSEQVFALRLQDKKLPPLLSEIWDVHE
Of the large screens only hits and unclear results are named; the others gave an inactive call (follow-up assays come after a bar, where shown). Hits are enriched below; roughly 4.8% of the tested compounds scored in any of these assays.

CCCCOCCCNC(=O)C[C@@H]1C[C@@]2(C(=O)OCC)CCC=C2N(Cc2ccccc2)C1=O	none (no result: DAX1 inh-1)
COC(C(=O)N/N=C(\C)c1ccc(O)cc1)c1ccccc1 (stereo not given)	hgDAF-12 ag 14 | hgDAF12 ag inactive | LXR ag 2 inactive
CCC(=O)NC(=S)Nc1ccc(-c2nc3ccc(C)cc3s2)cc1	hgDAF-12 ag 16.7 | hgDAF12 ag 12.7 | LXR ag 2 inactive
c1ccc2[nH]c(NCc3ccc4c(c3)OCO4)nc2c1	hgDAF-12 ag 13.6 | hgDAF12 ag inactive | LXR ag 2 inactive
CSCC(=O)Nc1nc(-c2ccc3c(c2)OCCO3)cs1	hgDAF-12 ag 16.6 | hgDAF12 ag 14.3 | LXR ag 2 inactive
Cc1ccc(C)c(NC(=O)Nc2ccc3c(c2)OCO3)c1	none
CCC(=O)Nc1ccc(/C(C)=N/NC(=O)c2c(Br)c(C)nn2C)cc1	none
COc1cc(CNc2ccc(N3CCCC3)cc2)ccc1OCc1ccccc1F	none (no result: hgDAF-12 ag, SMARCA2 activ, ssDAF-12 act, hcDAF12 agonist, DAX1 inh-2)
O=C1NC(=Nc2ccccc2)S/C1=C/c1cccs1	hgDAF-12 ag 15 | hgDAF12 ag inactive | LXR ag 2 inactive
COc1ccc(C(C#N)N2N=C(C)CC2c2ccccc2)cc1OC (stereo not given)	none
c1cnc2ccc(-c3ccc4ncccc4c3)cc2c1	hgDAF-12 ag 14, DAX1 inh-2 3.8 | hgDAF12 ag 17 | LXR ag 2 inactive
CCn1cnc2cc(NC(=O)c3ccc(C)cc3)ccc21	hgDAF-12 ag 14, SMARCA2 activ 7.9 | hgDAF12 ag 11 | LXR ag 2 inactive
N#C/C(=C\c1ccc2c(c1)OCO2)C(N)=S	none (no result: DAX1 inh-1)
O=C(CSc1nnc(CNc2ccc(F)cc2)o1)OC1CCCCC1	none
NS(=O)(=O)c1ccc(CCNC(=O)C(=O)c2cn(CC(=O)N3CCOCC3)c3ccccc23)cc1	none
CS(=O)(=O)c1ccc2nc(NC(=O)c3cccs3)sc2c1	hgDAF-12 ag 15, hcDAF12 agonist 6.3, DAX1 inh-2 4.0 | hgDAF12 ag 16 | LXR ag 2 inactive
COc1ccc(C(=O)NC(=S)N2CCC(C)CC2)cc1Br	hgDAF-12 ag 31.7 | hgDAF12 ag inactive | LXR ag 2 inactive
N/C(=N\OC(=O)Cc1ccccc1)c1ccccc1Cl	hgDAF-12 ag 13.7 | hgDAF12 ag inactive | LXR ag 2 inactive
N#C/C(=C\c1cccs1)c1nc2ccccc2[nH]1	none
O=C(O)c1ccc2c(c1)OCCCO2	none
Cc1ccccc1C(=O)Oc1ccccc1N1C(=O)C2CC=CCC2C1=O (stereo not given)	none
CCC(=O)c1ccc(OCc2ccccc2)c(OC)c1	hgDAF-12 ag 14, DAX1 inh-1 4.7 | hgDAF12 ag inactive | LXR ag 2 inactive
c1ccc(CSc2ncn(-c3ccccc3)n2)cc1	hgDAF-12 ag 14, DAX1 inh-1 5.0 | hgDAF12 ag 19 | LXR ag 2 inactive
O=S(=O)(NCC1CCCO1)c1cccc(C(F)(F)F)c1 (stereo not given)	none
COc1c(O)ccc(/C=N/NC(=O)c2ccc3c(c2)OCCO3)c1[N+](=O)[O-]	hgDAF-12 ag 15 | hgDAF12 ag inactive | LXR ag 2 inactive
O=c1[nH]c2ccccc2c2ccc(Cl)cc12	none
O=C(Nc1nccs1)c1nc(-c2ccccc2)n(-c2ccccc2)n1	none
CCCC(=O)Nc1ccc(Br)cn1	none
Cc1nn(-c2ccc(F)cc2)c(Cl)c1/C=N/NC(=O)c1cccs1	hgDAF-12 ag 14.8 | hgDAF12 ag inactive | LXR ag 2 inactive
CC1SC(C)C(=O)N(CC(=O)Nc2ccc3c(c2)OCO3)C1=O (stereo not given)	hgDAF-12 ag 14 | hgDAF12 ag inactive | LXR ag 2 inactive
Cc1oc(-c2ccc(-c3ccccc3)cc2)nc1CN1CCN(CC(=O)N(C)C)CC1	hgDAF-12 ag 15, hcDAF12 agonist 6.5 | hgDAF12 ag 14 | LXR ag 2 inactive
CCc1ccc(NC(=O)c2ccc3nc(N)sc3c2)cc1	none
COc1ccc(OCCCSc2ncccn2)cc1	hgDAF-12 ag 14 | hgDAF12 ag 11 | LXR ag 2 inactive
O=C(Nc1ccc2nc3ccccc3nc2c1)c1ccccc1	hgDAF-12 ag 15.7 | hgDAF12 ag 14.5 | LXR ag 2 inactive
c1ccc2c(c1)CCN(c1ncnc3c1[nH]c1ccccc13)C2	none
COc1cc2c(c(OC)c1OC)C(c1ccc3c(c1)OCO3)CC(=O)O2 (stereo not given)	none
CCc1ccc(C(=O)Nc2cc3c(cc2Cl)OCCCO3)cc1	hgDAF-12 ag 14 | hgDAF12 ag 14 | LXR ag 2 inactive
COC(=O)CCc1sc(Nc2ccccc2)nc1-c1ccc(OC)cc1	hgDAF-12 ag 14, SMARCA2 activ 9.7 | hgDAF12 ag 13 | LXR ag 2 inactive
CC1=CC(=C2C(=O)c3ccccc3C2=O)C=C(C)N1Cc1ccco1	hgDAF-12 ag 16 | hgDAF12 ag 13 | LXR ag 2 inactive
C/C(=N\NC(=O)c1nn(C)c(C)c1Br)c1ccc(NC(=O)c2ccc(C)s2)cc1	hgDAF-12 ag 17 | hgDAF12 ag inactive | LXR ag 2 inactive
Cc1ccc(NC(=O)CN2CCC(NC(=O)c3cccc(F)c3)CC2)cc1C	none
O=[N+]([O-])c1cccc(-c2nc3ccc([N+](=O)[O-])cc3[nH]2)c1	none
COc1cccc(Nc2nc3ccc(OC)cc3s2)c1	hgDAF-12 ag 17 | hgDAF12 ag 18 | LXR ag 2 inactive
Cc1cc(C)c(-n2c(C)cc(/C=C3/NC(=O)NC3=O)c2C)c(C)c1	none (no result: DAX1 inh-1)
C/C(=N\NC(=O)c1csc(C)c1C)c1ccc(C)s1	hgDAF-12 ag 13 | hgDAF12 ag 11 | LXR ag 2 inactive

High-throughput results as filed in PubChem.
